ALDH1A1 block – ALDH1A1 (human) enzyme inhibition | P00352 | Purified ALDH1A1, NADH fluorescence, propionaldehyde substrate | Potency, µM (doses to about 75.3 µM), for inactives: at the highest dose activity, negative = inhibition, hits mostly inhibitors | actives 7.3% (n = 220,000); active = well fitted inhibition curve with a large enough effect, not every such curve was filed as active; inconclusive = small, poorly fitted or top-dose-only effect, or another doubt; inactive = no such curve, though single readings can be large or run the other way;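 also: potency is read from the fitted curve at half-maximal effect; plate controls were no enzyme wells and a reference inhibitor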
Tau fibril ThT – blocks human tau fibril formation measured by thioflavin T | recombinant tau K18 P301L, heparin-induced fibrillization, ThT fluorescence | Potency, µM (titrated, usually from 57.4 µM), for inactives: at the highest dose activity, negative = inhibition, most hits filed as inhibitors | actives 2.1% (n = 270,000); also: potency is read from the fitted curve at half-maximal effect; % is scaled to controls: 0 for no effect and ±100 for the full control effect; nearly all actives have a fitted effect of over 55% in size
Target sequence (P10636 561-689 P618L limits assumed): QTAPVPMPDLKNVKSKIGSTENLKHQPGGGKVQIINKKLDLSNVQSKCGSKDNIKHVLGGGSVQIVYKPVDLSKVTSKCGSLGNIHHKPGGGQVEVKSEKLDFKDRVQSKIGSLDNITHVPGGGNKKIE
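Tau K18 P301L fragment (15 uM unlabeled plus 0.24 uM Alexa 594-labeled) in 100 mM sodium acetate pH 7 with compound, fibrillization induced by 20 uM heparin for 6 hr at 37 C. Thioflavin T (30 uM) added, fluorescence read after 1 hr (ex 450, em 510 nm).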
KDM4E inh – blocks human JMJD2E demethylase activity; Potency, µM (doses to about 57.1 µM), inactives show at the top dose activity change, negative = inhibition, most hits filed as inhibitors; actives 1.6% (n = 230,000); B2RXH2; JMJD2E catalytic domain, FDH-coupled NADH fluorescence (FDH is formaldehyde dehydrogenase); AID 2147; active = well fitted inhibition curve with a large enough effect, not every such curve was filed as active; inconclusive = small, poorly fitted or top-dose-only effect, or another doubt; inactive = no such curve, though single readings can be large or run the other way;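 also: potency is read from the fitted curve at half-maximal effect; 0% = wells with enzyme and -100% = buffer wells without enzyme; nearly all actives have a fitted effect of over 50% in size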
Target sequence (B2RXH2 1-337 limits assumed): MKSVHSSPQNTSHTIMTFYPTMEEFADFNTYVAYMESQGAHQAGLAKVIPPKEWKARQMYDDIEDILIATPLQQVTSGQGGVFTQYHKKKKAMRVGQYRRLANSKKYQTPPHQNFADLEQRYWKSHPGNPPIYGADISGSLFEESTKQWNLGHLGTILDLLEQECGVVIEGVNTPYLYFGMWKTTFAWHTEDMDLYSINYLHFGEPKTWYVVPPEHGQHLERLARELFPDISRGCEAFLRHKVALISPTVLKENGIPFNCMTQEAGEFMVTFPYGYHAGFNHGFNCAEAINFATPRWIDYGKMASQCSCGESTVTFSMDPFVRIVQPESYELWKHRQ
Tau FP inhib – tau fibrillization inhibition (FP); P10636; K18 P301L tau heparin fibrillization, Alexa594 FP, 6 h; Potency, µM (top dose mostly 57.7 µM), for inactives: at the highest dose activity, negative = inhibition, actives largely listed as inhibitors; actives 0.39% (n = 280,000); AID 1468; also: potency is read from the fitted curve at half-maximal effect; % is scaled to controls: 0 for no effect and ±100 for the full control effect; nearly all actives have a fitted effect of over 55% in size
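Heparin (20 uM) drove fibril formation of recombinant tau K18 P301L, 15 uM unlabeled with 0.24 uM Alexa 594 label, for 6 hr at 37 C in 100 mM sodium acetate pH 7. Fluorescence polarization (555/632 nm) read 1 hr after 30 uM ThT.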
Tau fluor counter – counter-screen for tau fibril formation inhibitors | actives 0.93% (n = 280,000) | Potency, µM (series often up to 57.7 µM), for the others: at the top dose activity change, negative = decrease | tau K18 P301L Alexa594 fluorescence, heparin fibrillization | AID 1463; also: potency is read from the fitted curve at half-maximal effect; % is scaled to controls: 0 for no effect and ±100 for the full control effect; nearly all actives have a fitted effect of over 55% in size
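Human tau K18 P301L (15 uM unlabeled, 0.24 uM Alexa 594-labeled) in 100 mM sodium acetate pH 7 with 20 uM heparin, 6 hr at 37 C. ThT 30 uM added, 1 hr ambient; Alexa 594 FP and total fluorescence read at 555/632 nm.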
HPGD block – blocks human HPGD enzyme activity | P15428 | Potency, µM, for inactives: at the highest dose activity change, negative = inhibition, usual class: inhibitors | actives 4.3% (n = 150,000) | AID 894 | purified HPGD, NADH fluorescence kinetic, PGE2 substrate; active = well fitted inhibition curve with a large enough effect, not every such curve was filed as active; inconclusive = small, poorly fitted or top-dose-only effect, or another doubt; inactive = no such curve, though single readings can be large or run the other way; also: potency is read from the fitted curve at half-maximal effect; % is scaled to controls: 0 for no effect and ±100 for the full control effect
Target sequence (P15428 whole entry, looked up): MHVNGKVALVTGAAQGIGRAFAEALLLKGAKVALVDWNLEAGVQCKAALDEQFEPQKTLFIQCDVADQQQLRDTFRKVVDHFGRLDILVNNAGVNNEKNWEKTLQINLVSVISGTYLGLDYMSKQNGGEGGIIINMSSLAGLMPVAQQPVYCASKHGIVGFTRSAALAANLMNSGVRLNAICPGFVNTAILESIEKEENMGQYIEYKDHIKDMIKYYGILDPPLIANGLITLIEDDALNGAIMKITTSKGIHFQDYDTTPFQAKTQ
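20 nM HPGD preincubated 15 min at room temperature with compound in 50 mM Tris-HCl pH 8, 0.01% Tween 20. Started with 1 mM NAD+ and 30 uM prostaglandin E2; NADH fluorescence (360/450 nm) read 5 times over 30-s intervals, last minus first.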
Tau fibril TEM – Inhibits tau K18 fibrillization by TEM grading; fibril grade (0 = clumped fibrils, 4 = only tiny pieces) (no concentration beside the values); recombinant tau K18 P301L fibrillization, TEM grading; hits give high values; shares compounds with Tau fibril ThT; actives 70% (n = 45);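 active = compounds whose electron micrographs showed tau fibrils broken into shorter filaments or fragments, graded high on fibril breakup; inconclusive = micrographs gave an unclear fibril picture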
tau fibril sed – inhibitors of human tau fibrillization, sedimentation test; shares compounds with Tau fibril ThT; recombinant tau K18 P301L (four-repeat tau fragment), sedimentation SDS-PAGE densitometry; inhibition, % at 100 µM; actives 50% (n = 110); AID 1720; in the data active = inhibition above about 40%; inconclusive = no clear call, values can overlap the other calls; inactive = below about 18%
* = called active by the depositor; u = inconclusive; x = no result shown; [ ] = another dose, or the depositor's remark. An excerpt weighted towards active compounds, which were near 9.9% of everything screened. Unless noted, calls follow the shape of the dose curve; as a rule, active = well fitted curve in the direction sought with a large enough effect; inconclusive = small, poorly fitted or top-dose-only effect, or another doubt; inactive = no such curve, though single readings can be large; an effect the other way counts as inactive or inconclusive.

SMILES | ALDH1A1 block | Tau fibril ThT | KDM4E inh | Tau FP inhib | Tau fluor counter | HPGD block | tau fibril sed | others
CCOc1ccc(-c2cn3c(n2)sc2cc(C(=O)NC(C)C45CC6CC(CC(C6)C4)C5)ccc23)cc1 (stereo unspecified) | x | -12% | x | -1% | -8% | x | x
CCOC(=O)c1nn(-c2ccc(C)cc2)c(=O)c2c(N)scc12 | 18µM* | 14µM* | u | u | u | -16% | u
COc1ccc(OC)c(C2C(C(C)=O)=C(O)C(=O)N2CCN2CCOCC2)c1 (stereo unspecified) | u | u | -26% | -14% | -4% | -14% | x
CCc1ccccc1NC(=O)c1ccc(=O)n(Cc2ccc(F)cc2)c1 | x | 3% | x | 0% | -4% | x | x
COc1ccc2c(c1)CC/C(=C/c1cc(OC)c(OC)c(OC)c1)C2=O | u | u | -12% | -11% | -14% | x | x
CCCCC1(C)OC(=O)C(=Cc2c[nH]c3ccccc23)C(=O)O1 (stereo unspecified) | -12% | -19% | 4% | u | u | x | x
Cn1cc(Cl)c(C(=O)Nc2cccc(Cl)c2Cl)n1 | -12% | -10% | -8% | 3% | -4% | -29% | 8
O=C(O)CN1C(=O)/C(=C/c2ccc(-c3cccc(Cl)c3)o2)SC1=S | x | x | x | x | x | x | 14
CCC(=O)NC(=S)Nc1ccc(NC(=S)NC(=O)c2ccc(C)cc2)cc1 | -10% | -12% | -8% | -9% | 3% | x | x
CC(=O)Nc1nc(C)c(-c2csc(Nc3ccc(O)cc3)n2)s1 | 25µM* | 8.9µM* | u | -12% | 14µM*[quencher] | -28% | u | Tau fibril TEM=0
COc1ccc2[nH]c(=O)c(CNc3cccc(C)c3)cc2c1 | u | -8% | 0% | 6% | -2% | x | 85* | Tau fibril TEM=4*
S=c1[nH]nc(Cc2ccc(Cl)cc2)o1 | x | x | -4% | -11% | -5% | x | x
COc1ccc(OC)c(C2CC(=O)Nc3c2c(=O)[nH]c2ncnn32)c1 (stereo unspecified) | 4% | 8% | u | 0% | 12% | x | x
Nc1c(-c2ccccc2)cc[nH]c1=O | x | x | x | x | x | x | 9
CN(c1ccccc1)S(=O)(=O)c1nnc(NC(=O)C2CCCCC2)s1 | x | 2.5µM* | x | u | u | x | 80* | Tau fibril TEM=3*
Cc1ccc(CSc2ncc(Cl)c(C(=O)Nc3nnc(C)s3)n2)cc1 | x | -4% | x | -13% | -11% | x | x
Cn1c(=O)c([N+](=O)[O-])c(NCc2ccc3c(c2)OCO3)c2ccccc21 | x | -13% | 6% | 5% | -1% | x | x
CC1(C)CC(=O)C2=C(C1)OC(N)=C(C#N)C2CCc1ccccc1 (stereo unspecified) | u | -10% | -1% | -9% | -11% | -18% | x
O=C(O)CC1S/C(=N/N=C/c2ccc(-c3ccc(Cl)cc3[N+](=O)[O-])o2)NC1=O (stereo unspecified) | 22µM* | 1µM* | u | 1.6µM* | u | 8.9µM* | 74* | Tau fibril TEM=3*
Nc1scc2c(C(=O)O)nn(-c3ccccc3)c(=O)c12 | x | x | x | x | x | x | 84*
Nc1scc2c(C(=O)NCc3ccccc3)nn(-c3ccccc3)c(=O)c12 | x | x | x | x | x | x | 54*
O=C(Cn1c(=O)c(CNc2ccccc2)cc2cc3c(cc21)OCCO3)Nc1ccccc1Cl | x | 8.9µM* | x | u | u | x | 62* | Tau fibril TEM=0
Oc1ccccc1CNc1cccc2cccnc12 | u | 6.3µM* | u | u | 16µM*[quencher] | x | 61* | Tau fibril TEM=u
CC1CCN(C(C)C(=O)Nc2ccccc2-c2ccccc2)CC1 (stereo unspecified) | -11% | -11% | -26% | -1% | -6% | -1% | x
Cc1ccc(S(=O)(=O)N/N=C\c2ccc([N+](=O)[O-])o2)cc1 | u | u | -23% | u | -11% | -19% | x
SMILES | ALDH1A1 block | Tau fibril ThT | KDM4E inh | Tau FP inhib | Tau fluor counter | HPGD block | tau fibril sed | others
O=[N+]([O-])c1cccc(-c2nc(-c3ccccc3)c(-c3cccs3)[nH]2)c1 | 14% | -5% | 2% | 12% | u | -16% | x
COC(=O)c1nn(-c2ccc(OC)cc2)c(=O)c2c(N)sc(C)c12 | 7.9µM* | u | 7% | 3% | -27% | -27% | 44* | Tau fibril TEM=u
CCOC(=O)c1nn(-c2ccc(Cl)cc2)c(=O)c2c(N)scc12 | x | x | x | x | x | x | 62*
COCCn1c(=O)c(-c2ccc(OC)cc2)nc2cnc(Oc3ccc(OC)cc3)nc21 | u | x | x | x | x | -9% | x
COc1ccc(NC(=O)/C(=C/c2ccc3c(c2)OCO3)NC(C)=O)cc1 | 4% | 9% | 4% | 2% | 9% | -19% | x
O=C(Nc1ccc(OC(F)(F)F)cc1)Nc1cccc([N+](=O)[O-])c1 | 2% | u | -4% | 4.5µM* | 1.8µM*[quencher] | x | 13
CN(C)c1ccc(N2C(=O)CSC2=S)cc1 | 2.2µM* | 4.5µM* | 6.3µM* | u | u | -16% | 11
Cc1cc(N2CCCC2)nc(SCC(=O)c2ccccc2)n1 | -4% | 0% | 9% | 2% | -2% | -8% | x
O=C(Nc1cccc(-c2nc3ccccc3o2)c1)c1cc([N+](=O)[O-])ccc1N1CCOCC1 | x | -22% | x | u | u | x | 17
CC(=O)Nc1nc(C)c(-c2csc(Nc3cccc([N+](=O)[O-])c3)n2)s1 | -4% | u | 8% | u | u | -22% | 13
COc1cc(CN2CCCCC2)cc2cc(C(=O)O)c(=O)oc12 | 2%[13.5 µM] | x | x | x | x | -7% | x
O=C(Nc1ccccc1)c1ccc(Br)o1 | -6%[120 µM] | -12%[81.4 µM] | 2% | 9%[81.3 µM] | -13%[81.3 µM] | -26% | x
CCn1c(CSc2nccn2C)nc2cc(C(=O)O)ccc21 | u | 4µM* | u | u | -5% | u | 56* | Tau fibril TEM=3*
COc1cccc(C2C(C(=O)c3cccs3)=C(O)C(=O)N2CCN(C)C)c1OC (stereo unspecified) | u | -6% | -4% | 0% | 0% | -12% | x
c1ccc(-c2cc3c(ccc4nonc43)nn2)cc1 | u | -8% | 3% | -3% | -5% | -15% | x
CCOC(=O)c1nn(-c2ccc(F)cc2)c(=O)c2c(N)scc12 | 15% | 1% | -8% | 1%[2.34 µM] | -1% | x | 64*
CCn1nccc1C(=O)Nc1cc(Cl)cc(Cl)c1 | u | u | 2% | 28µM* | u | u | u
